# Screening results: PubChem BioAssay, National Center for Advancing Translational Sciences (NCATS)
# RXFP1 agonist = agonists of human relaxin receptor RXFP1 | HEK293T-RXFP1 cAMP TR-FRET, 30 min; response scale: percent of porcine relaxin response, buffer zero | Potency, µM (doses to about 57.5 µM), usual class: activators | 370,000 tested, 0.3% active | AID 2676; active = well fitted activation curve with a large enough effect; inconclusive = small, poorly fitted or top-dose-only effect; note: nearly all actives have a fitted effect of over 60% in size
# Target sequence (Q9HBX9 whole entry, looked up): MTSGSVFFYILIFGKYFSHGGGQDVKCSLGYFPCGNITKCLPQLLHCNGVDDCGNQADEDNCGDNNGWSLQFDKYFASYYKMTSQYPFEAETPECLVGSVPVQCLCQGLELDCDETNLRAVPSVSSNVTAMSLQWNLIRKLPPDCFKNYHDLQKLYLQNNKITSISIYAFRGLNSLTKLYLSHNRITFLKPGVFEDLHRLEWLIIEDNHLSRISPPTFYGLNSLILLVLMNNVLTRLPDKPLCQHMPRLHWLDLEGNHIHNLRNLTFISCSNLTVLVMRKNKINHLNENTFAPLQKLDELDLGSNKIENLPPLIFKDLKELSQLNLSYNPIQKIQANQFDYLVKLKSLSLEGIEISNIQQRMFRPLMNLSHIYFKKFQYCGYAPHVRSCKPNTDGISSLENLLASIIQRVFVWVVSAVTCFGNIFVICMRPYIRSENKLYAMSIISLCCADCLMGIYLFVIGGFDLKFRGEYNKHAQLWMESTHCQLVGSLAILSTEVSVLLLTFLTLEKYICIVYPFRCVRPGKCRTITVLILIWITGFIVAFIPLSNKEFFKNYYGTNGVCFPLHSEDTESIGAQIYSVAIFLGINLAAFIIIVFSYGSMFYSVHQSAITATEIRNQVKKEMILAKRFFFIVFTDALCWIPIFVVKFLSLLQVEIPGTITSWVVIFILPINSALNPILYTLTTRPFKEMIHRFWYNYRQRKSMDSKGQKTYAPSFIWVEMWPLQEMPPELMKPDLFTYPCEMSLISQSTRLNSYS
#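 HEK293 cells stably expressing RXFP1, treated 30 min at 37C with compounds plus PDE4 inhibitor Ro 20174; cAMP measured by HTRF TR-FRET. Normalized to buffer and 29 nM porcine relaxin; EC50 by Hill fit.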
# pAkt inh = Akt phosphorylation inhibition; Neuro2A IGF-stimulated pAkt S473 HTRF, 20 min; hits give low values; activity change, % for hits at 50 µM; 360,000 tested, 0.32% active; in the data active = activity change below about -80%; inconclusive = mostly about -51% to -80%
#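 Neuro2A cells (4,500/well, DMEM with 0.5% FBS) were treated with compound at a single 50 µM final concentration, stimulated with 6 nM IGF for 20 min at 37 °C, and lysed. Phospho-Akt Ser473 was read by HTRF as 665/615 ratio ×10^4.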
# gsp agonist = agonists of gsp mutant (McCune-Albright syndrome). gsp mutant cells, cAMP HTRF, 30 min. Potency, µM (series often up to 76.9 µM), actives largely listed as activators. 340,000 tested, 0.13% active. AID 624287; active = well fitted activation curve with a large enough effect; inconclusive = small, poorly fitted or top-dose-only effect, or another doubt; inactive = no such curve, though single readings can be large or run the other way; cell line not stated here;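 note: phosphodiesterase inhibitor Ro 20-1724 added with compounds to block cAMP breakdown; nearly all actives have a fitted effect of over 60% in size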
#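 Cells in DMEM/10% FBS with G418 were pretreated with compounds in DMSO plus […] (300 uM stock) for 30 min at 37C. cAMP was measured by HTRF (cAMP-d2 plus anti-cAMP antibody-K) after 30 min at room temperature.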
# RXFP1 antagonist = RXFP1 (human) relaxin receptor antagonism; HEK293-RXFP1, relaxin-stimulated cAMP HTRF, 30 min; hits give low values; activity change, negative = inhibition, % at 57.5 µM; 350,000 tested, 0.59% active;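 active = activity change of -60% or lower, but not beyond a set lower limit; inconclusive = change between -60% and -40%, or beyond the set limit; inactive = change above -40%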
# gsp antagonist = gsp mutant antagonism. gsp-mutant cells, cAMP HTRF, 30 min. Potency, µM (series often up to 76.9 µM), most hits filed as inhibitors. 340,000 tested, 0.4% active. AID 624288; calls by dose curve; cell line not stated here;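 note: intracellular cAMP measured with PDE inhibitor Ro 20-1724 present during compound exposure; nearly all actives have a fitted effect of over 65% in size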
#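 Measurement of cellular cAMP by homogeneous time-resolved fluorescence following a 30 min compound exposure at 37C. The PDE inhibitor […] was present throughout; the assay buffer was DPBS with 0.05% BSA and 0.005% Tween 20.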
# Numbers stand for hits; – = inactive; ? = inconclusive; · = no result shown; ! = not confirmed by another sample; [ ] = another dose, or the depositor's remark. The list is not random: actives were taken first. Their share in the collection is about 1.2%.
SMILES,RXFP1 agonist,pAkt inh,gsp agonist,RXFP1 antagonist,gsp antagonist
CC1CCN(c2nnc(-c3cccs3)c3ccccc23)CC1,–,–,–,–,?
Cc1ccc(NS(=O)(=O)c2ccc3c(c2)NC(=O)CO3)c(C)c1,–,–,–,–,–
C[C@@H]1[C@@H](Sc2ccccc2)CC(=O)O[C@@H]1c1ccc(-c2ccccc2)cc1,·,–,–,·,–
CCc1cccc2c(C(=O)COC(=O)[C@@H]3CC(O)CN3S(=O)(=O)c3ccccc3[N+](=O)[O-])c[nH]c12 (stereo partly specified),·,–,–,-80,–
CCOC(=O)C(CC)Sc1ccc2nnc(CCNS(=O)(=O)c3ccc(C)cc3)n2n1 (stereo unspecified),–,·,·,–,·
CCn1c2ccccc2c2nnc(SCC(=O)NCCOC)nc21,–,·,10µM,–,–
CCOc1ccccc1CNC(=O)c1ccc2c(c1)nc1n2CCCCC1,–,·,·,–,·
Cn1c(Cl)c(/C=N/OC(=O)c2ccc(Cl)cc2)c2ccccc21,–,–,–,–,–
COc1ccc(C(=O)c2cn(Cc3cccc(C)c3)c3cc4c(cc3c2=O)OCCO4)cc1OC,–,·,·,-81.5,·
CCSc1nnc(-c2cnn(-c3ccccc3)c2-n2cccc2)n1C,–,-115%,–,–,–
CCN=C1SC(CC(=O)NC(N)=O)C(=O)N1CC (stereo unspecified),–,-105.6%,–,–,–
Cc1nc2c(C(=O)NCCc3ccc(Cl)cc3)cnn2c(C)c1Cc1c(F)cccc1Cl,–,·,·,–,·
CCOc1cccc(CNc2ccc(O)cc2)c1OCc1ccccc1Cl,–,–,–,-89!,–
Cn1ncc2cc(NC(=S)NC(=O)c3ccccc3)ccc21,–,–,–,–,39.8µM
Cc1cccc(C(=O)NC(=S)NNC(=O)c2cccs2)c1,–,–,–,–,–
COc1ccc(Cn2c(C(=O)O)c(CNCc3ccc(SC)cc3)c3ccc(OC)cc32)cc1,–,·,·,–,·
CC1=NOC(=O)/C1=C\c1ccc(-c2ccc(Br)cc2)o1,–,–,4µM,–,–
Cc1cc(C)nc(N(C#N)CCOc2ccccc2)n1,–,–,–,–,–
Cc1nonc1NC(=O)c1ccc(Cl)c(S(=O)(=O)N2CCCCC2)c1,–,-98%,–,–,–
CN(C)S(=O)(=O)c1ccc(C(=O)OCC(=O)Nc2cccnc2Cl)cc1,14µM,–,–[15.4 µM],–,–
O=C(CSc1ccc(-c2ccco2)nn1)NCc1ccccc1Cl,–,–,11µM,·,–
COc1ccc2[nH]c(=O)c(CN(Cc3ccco3)C(c3nnnn3Cc3ccccc3)C(C)C)cc2c1 (stereo unspecified),–,-105%,–,–,–
O=C1c2cccc3c([N+](=O)[O-])ccc(c23)C(=O)N1Cc1cccnc1,–,–,–[15.4 µM],-77.4,–
Cc1ccc(C(=O)c2cn(Cc3cccc(Cl)c3)c3nc(C)ccc3c2=O)cc1,–,·,·,·,·
CCN1C(=O)CC(N2CCC(Nc3ccc(OC)cc3)CC2)C1=O (stereo unspecified),–,-106.0%,–,–,–[15.4 µM]
SMILES,RXFP1 agonist,pAkt inh,gsp agonist,RXFP1 antagonist,gsp antagonist
CCCCCCCCC[n+]1cccc2c3ccccc3ccc21,–,–,–,-60.1,–
COc1cc(Cl)c(C)cc1NC(=O)CCc1nc2cccnc2n1-c1ccccc1,–,·,·,–,·
COc1cccc(N2CCN(C(=O)c3cc4c(=O)n(Cc5cccs5)ccc4nc3C)CC2)c1,–,·,·,–,·
O=C1COc2cc(S(=O)(=O)CCC(=O)N3CCN(c4cccc(Cl)c4)CC3)c(Cl)cc2N1,–,·,·,·,·
Cc1ccc2nc(SCC(=O)NC3CC3)[nH]c2c1,–,–,–,–,–
CCN(CC)CC(O)Cn1c(C)c(-c2ccccc2)c2cc([N+](=O)[O-])ccc21 (stereo unspecified),–,–,–,-89,–
O=C(O)c1ccccc1C(=O)c1ccc(N2CCOCC2)c([N+](=O)[O-])c1,–,–,–,-69,–
O=C1CCCN1CC(O)CS(=O)(=O)c1ccc(Cl)cc1 (stereo unspecified),–,–,–,–,–
CCOC(=O)C(=O)c1csc(NC=O)n1,·,·,·,–,·
CC(=O)NNC(=S)NC(=O)C(c1ccccc1)c1ccccc1,–,–,–,–,–
N#CCCN(C(=O)CSc1n[nH]c(=O)[nH]c1=O)c1ccccc1,·,–,–,–,–
CCC1(c2cnc[nH]2)Cc2ccccc2C1,·,·,·,–,·
CCN=C1SC(CC(=O)NC2CCCCC2)C(=O)N1CC (stereo unspecified),–,–,–,–,–
COc1ccccc1C1CCN(C(=O)c2ccc(C(C)(C)C)cc2)CC1,–,–,–[15.4 µM],-90,–
CC(N)=Nc1ccc([N+](=O)[O-])cc1,–,–,–,–,–
CCc1ccc(NC(=O)c2ccc(-n3cncn3)c([N+](=O)[O-])c2)cc1,–,–,–,–,50µM
COc1ccc(NC(=O)CSc2nnnn2C2CCCC2)cc1,–,–,–,–,–
Cc1cccc(N2CCN(C(=O)C3CCN(S(=O)(=O)c4cccc5nsnc45)CC3)CC2C)c1 (stereo unspecified),–,–,–,–,35µM
CCCS(=O)(=O)c1nc(S(=O)(=O)c2ccc(C)cc2)c(N2CCN(C)CC2)s1,?,–,3.2µM,–,–
CCOC(=O)N1CCN(C(=O)c2cc3cc(Cl)ccc3[nH]2)CC1,–,–,–,–,50µM
CCC1CCCCN1CCCNC(=O)c1ccc2c(c1)N(Cc1ccccc1F)C(=O)c1ccccc1S2(=O)=O (stereo unspecified),–,·,·,·,·
COc1ccccc1CNC(=O)CSc1ncc2c(n1)-c1ccccc1N(Cc1ccc(C)cc1)S2(=O)=O,–,·,·,·,·
CCN(CC)c1cc(C)c2cc(NC(=O)/C=C/c3ccccc3OC(C)C)ccc2n1,–,·,·,·,·
CC(C)(C)c1ccc(C(=O)CCCCl)cc1,·,·,·,–,·
CCCC(=O)O[C@]1(C(=O)CC)CC[C@H]2[C@@H]3CCC4=CC(=O)CC[C@]4(C)[C@H]3[C@@H](O)C[C@@]21C,·,·,·,–,·
SMILES,RXFP1 agonist,pAkt inh,gsp agonist,RXFP1 antagonist,gsp antagonist
COc1ccccc1N1CCN(C(CNC(=O)C(=O)NCCc2ccccc2)c2cccnc2)CC1 (stereo unspecified),–,·,·,–,·
Clc1ccc(-c2csc(NNC3=NCCCCC3)n2)cc1,–,-111%,–,–,–
Cc1cc(NC(=O)COC(=O)C2CC(=O)N(c3ccc(Cl)cc3)C2)no1 (stereo unspecified),–,–,–,?,–
COc1ccc(S(=O)(=O)N2CCN(C(=O)NC3CCCCC3)CC2)cc1OC,–,-106%,–,–,–
CC(C)(C)C(=O)Nc1scc(-c2ccc(-c3ccccc3)cc2)c1C(=O)O,–,–,–,–,35.5µM
CCOc1cc(S(=O)(=O)NCCc2ccc(OC)c(OC)c2)c(OCC)cc1-n1cnnn1,–,–,–,–,–
O=C(O)CCCNc1cc(N2CCN(C(=O)c3ccco3)CC2)c2noc3c2c1C(=O)c1ccccc1-3,–,–,–,-65.2,?
